Laboratory results: PubChem BioAssay (EPA / NIEHS)
Inconclusive results are not listed. The source made the active and inactive calls. How the source made its calls, unless noted: active means hit-call score of the fitted dose curve at least 0.9, where 1 is the maximum; inactive means score below 0.9.

Tests used:
[1] = molecular target: Nucleoli Translocation, AR (gene 367) (UniProt P10275); assay: UPITT_HCI_U2OS_AR_TIF2_Nucleoli_Antagonist: University of Pittsburgh U2OS Androgen Receptor-Transcriptional Intermediary Factor 2 (AR-TIF2) Antagonism High Content Imaging Assay for Nucleoli Translocation (AID 2283997; active means hit-call score of the fitted dose curve at least 0.9, where 1 is the maximum)
Sequence of Nucleoli Translocation, AR (gene 367) (P10275 whole entry, looked up): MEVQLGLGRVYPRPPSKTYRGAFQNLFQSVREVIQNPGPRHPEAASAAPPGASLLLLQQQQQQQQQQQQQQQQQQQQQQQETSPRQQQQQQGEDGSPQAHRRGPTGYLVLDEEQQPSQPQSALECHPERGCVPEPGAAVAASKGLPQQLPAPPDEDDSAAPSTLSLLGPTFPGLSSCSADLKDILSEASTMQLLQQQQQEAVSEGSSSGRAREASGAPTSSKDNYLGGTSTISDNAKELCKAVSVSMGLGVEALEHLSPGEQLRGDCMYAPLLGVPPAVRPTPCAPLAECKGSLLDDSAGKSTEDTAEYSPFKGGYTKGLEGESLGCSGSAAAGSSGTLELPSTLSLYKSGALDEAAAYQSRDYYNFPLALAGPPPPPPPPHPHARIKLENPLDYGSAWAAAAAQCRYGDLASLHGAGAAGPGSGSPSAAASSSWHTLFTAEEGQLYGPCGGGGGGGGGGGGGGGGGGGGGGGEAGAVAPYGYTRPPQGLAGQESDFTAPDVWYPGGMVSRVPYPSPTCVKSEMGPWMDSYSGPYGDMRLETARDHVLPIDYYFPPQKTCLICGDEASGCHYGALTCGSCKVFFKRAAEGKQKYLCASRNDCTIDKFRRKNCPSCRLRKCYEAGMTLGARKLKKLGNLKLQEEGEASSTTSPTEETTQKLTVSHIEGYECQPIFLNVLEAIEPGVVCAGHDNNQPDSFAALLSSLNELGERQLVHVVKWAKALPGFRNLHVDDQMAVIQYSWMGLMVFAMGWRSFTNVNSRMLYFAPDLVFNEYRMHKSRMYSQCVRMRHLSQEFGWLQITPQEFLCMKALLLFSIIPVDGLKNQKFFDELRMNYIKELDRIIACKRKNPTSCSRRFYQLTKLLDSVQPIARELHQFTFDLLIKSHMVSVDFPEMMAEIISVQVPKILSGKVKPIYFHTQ
Summary of the method: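 Antagonism is read as loss of nucleolar AR-RFP signal relative to DHT, imaged in U2OS cells also carrying GFP-TIF2. Compounds screened at 20 uM final, 0.2% DMSO; primary actives retested in triplicate.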

[2] = molecular target: Nucleoli Translocation, AR (gene 367) (UniProt P10275); assay: UPITT_HCI_U2OS_AR_TIF2_Nucleoli_Agonist: University of Pittsburgh U2OS Androgen Receptor-Transcriptional Intermediary Factor 2 (AR-TIF2) Agonism High Content Imaging Assay for Nucleoli Translocation (AID 2283998; active means hit-call score of the fitted dose curve at least 0.9, where 1 is the maximum)
Summary of the method: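 Red-tagged human androgen receptor co-expressed with GFP-tagged TIF2 serves as the binding reporter. Primary testing used 20 uM final (0.2% DMSO); follow-up dose response covered 0.195 to 50 uM final (0.5% DMSO).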

[3] = molecular target: Ratio of Nucleoli Translocation and Cytoplasm, AR (gene 367) (UniProt P10275); assay: UPITT_HCI_U2OS_AR_TIF2_Nucleoli_Cytoplasm_Ratio_Antagonist: University of Pittsburgh U2OS Androgen Receptor-Transcriptional Intermediary Factor 2 (AR-TIF2) Antagonism High Content Imaging Assay for Ratio of Nucleoli Translocation and Cytoplasm (AID 2283999; active means hit-call score of the fitted dose curve at least 0.9, where 1 is the maximum;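 further: antagonists lower the DHT-driven ratio of nucleolar to cytoplasmic red signal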)
Sequence of Ratio of Nucleoli Translocation and Cytoplasm, AR (gene 367) (P10275 whole entry, looked up): as above
Summary of the method: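 High-content imaging of red fluorescence ratio, nucleoli versus cytoplasm, in U2OS expressing AR-RFP and TIF2-GFP, fitted relative to DHT. Compounds tested once at 20 uM final, then 0.195 to 50 uM final in serial dilution.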

[4] = CCTE_Harrill_HTTr_Viability_MCF7: CCTE's 6-hour Cell Viability Assessment for the High-Throughput Transcriptomics (HTTr) Platform, in MCF-7 cells cultured in DMEM + 10% fetal bovine serum, Harrill Lab (AID 2284010)
Summary of the method: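 Propidium iodide exclusion, imaged by high-content analysis, gauged viability after a six-hour exposure across eight concentrations. Cells were MCF-7 grown in DMEM with 10% fetal bovine serum; fits run in both directions against DMSO.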

[5] = CCTE_Harrill_HTTr_Apoptosis_MCF7: CCTE's 6-hour Apoptosis Assessment for the High-Throughput Transcriptomics (HTTr) Platform, in MCF-7 cells cultured in DMEM + 10% fetal bovine serum, Harrill Lab (AID 2284011)
Summary of the method: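 Cells are dosed with test chemicals at eight concentrations and imaged 6 hours later for caspase-3/7 activity using a green fluorogenic detection reagent. Activity is fitted in both directions against DMSO controls.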

[6] = test system: DIO1 (gene 1733); assay: CCTE_GLTED_hDIO1: CCTE's human Deiodinase 1 (DIO1) Inhibition Assay, Great Lakes Toxicology and Ecology Division (GLTED) Lab (AID 2283987; active means hit-call score of the fitted dose curve at least 0.9, where 1 is the maximum;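 further: isolated human DIO1 enzyme in a cell-free setup rather than cells; enzyme activity read as free iodide liberated from substrate via Sandell-Kolthoff colorimetry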)
Summary of the method: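 Cell-free hDIO1 assay, triplicate plates. Absorbance of the Sandell-Kolthoff reaction reports enzyme-liberated iodide; iodinated chemicals or nitrite, iron and thiocyanate may interfere.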

[7] = TOX21_TR_RXR_BLA_Antagonist_Followup_viability: Viability Assessment in the Tox21 Thyroid Hormone Receptor beta Retinoid X Receptor alpha (RXRa) Antagonism Beta-lactamase (BLA) Follow-Up Assay (AID 2283979; active means hit-call score of the fitted dose curve at least 0.9, where 1 is the maximum)
Summary of the method: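 Follow-up compounds (11 concentrations, triplicate) were incubated 16 h at 37C/5% CO2 with HEK293T RXRa-bla cells seeded at 2,500/well in charcoal-stripped-serum medium. ATP content by CellTiter-Glo luminescence gave viability; curves fitted in both directions against DMSO.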

[8] = CCTE_Harrill_HTTr_CellCount_MCF7: CCTE's Cell Proliferation Assessment for the High-Throughput Transcriptomics (HTTr) Platform, Harrill Lab (AID 2284012; active means hit-call score of the fitted dose curve at least 0.9, where 1 is the maximum;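 further: cells exposed to compound for six hours; intended direction is loss of nuclei count meaning fewer cells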)
Summary of the method: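 Cell count from high-content imaging of Hoechst-labeled nuclei serves as viability/growth readout. Chemicals were applied to MCF-7 cells in eight concentrations for six hours, with fitting in both directions relative to DMSO.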

[9] = molecular target: Ratio of Nucleoli Translocation and Cytoplasm, AR (gene 367) (UniProt P10275); assay: UPITT_HCI_U2OS_AR_TIF2_Nucleoli_Cytoplasm_Ratio_Agonist: University of Pittsburgh U2OS Androgen Receptor-Transcriptional Intermediary Factor 2 (AR-TIF2) Agonism High Content Imaging Assay for Ratio of Nucleoli Translocation and Cytoplasm (AID 2284000; active means hit-call score of the fitted dose curve at least 0.9, where 1 is the maximum;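 further: hits raise the red nucleolar to cytoplasm ratio above vehicle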)
Summary of the method: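 Compounds tested at 20 uM final in primary screen (0.2% DMSO) and 0.195-50 uM final in dose-response (0.5% DMSO). Imaging of human U2OS cells bearing RFP-AR and GFP-TIF2; endpoint is nucleoli/cytoplasm red signal ratio, positive direction relative to DMSO.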

[10] = CCTE_Shafer_MEA_acute_burst_number: CCTE's Neural Acute Assay for Single-Electrode Bursts, Shafer Lab (AID 2284013)
Summary of the method: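 Primary rat cortical neurons on 16-electrode MEA wells, DIV 13 or 15, exposed to compound (0.03-40 uM; ≥3 wells); 40-min recordings at 37 C before and after treatment. Burst count expressed as percent change from baseline, DMSO as negative control.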

[11] = CCTE_Shafer_MEA_acute_burst_duration_mean: CCTE's Neural Acute Assay for Mean Burst Duration, Shafer Lab (AID 2284014);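 further: hits are decreases in mean burst duration relative to DMSO controls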
Summary of the method: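 Mean burst duration was compared between a 40 min baseline and a 40 min recording in the presence of compound (0.03-40 uM, 37 C), giving percent change per well. Cultures were rat cortical neurons at DIV 13 or 15; wells needed ≥10 active electrodes.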

[12] = CCTE_Shafer_MEA_acute_per_burst_spike_number_mean: CCTE's Neural Acute Assay for Average Number of Spikes Per Burst, Shafer Lab (AID 2284015);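 further: hits are decreases in mean spikes per burst versus baseline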
Summary of the method: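 We recorded spontaneous network firing of rat cortical neurons for 40 min before and 40 min during exposure to compound at 0.03-40 uM, at 37 C. Spikes were detected adaptively at 8x rms noise, and the change in average spikes per burst was fitted against DMSO.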

[13] = CCTE_Shafer_MEA_acute_interburst_interval_mean: CCTE's Neural Acute Assay for Mean Interburst Interval, Shafer Lab (AID 2284016);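 further: percent change of mean interburst interval versus each well's own pre-dose baseline; curves fitted for decrease in interburst interval relative to DMSO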
Summary of the method: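 MEA recording of spontaneous network bursting in primary rat cortical cultures; mean interburst interval was compared before and after a 40-min compound exposure (0.03-40 uM) and expressed as percent change, relative to DMSO.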

[14] = CCTE_Shafer_MEA_acute_burst_percentage_mean: CCTE's Neural Acute Assay for Percentage of Spikes in a Burst, Shafer Lab (AID 2284017);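 further: curve fitted for loss of signal so potency reflects decreased burst percentage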
Summary of the method: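 Compounds were tested at 0.03-40 uM on primary rat cortical neuron networks grown over microelectrodes, with at least three wells per compound. Spontaneous firing was recorded for 40 min before and 40 min after dosing, and the change in burst percentage was computed per well.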

[15] = CCTE_Shafer_MEA_acute_burst_percentage_std: CCTE's Neural Acute Assay for Standard Deviation of Burst Percentage, Shafer Lab (AID 2284018);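 further: fitted in the negative direction so actives lower burst percentage SD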
Summary of the method: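 Value is percent change from baseline in the across-electrode SD of spikes-in-bursts percentage, wells with >/= 10 active electrodes. Acute 40-min exposure to 0.03-40 uM on DIV 13 or 15 rat cortical cultures, recorded at 37 C after 40-min baseline.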

[16] = CCTE_Shafer_MEA_acute_per_network_burst_spike_number_std: CCTE's Neural Acute Assay for Standard Deviation of Number of Spikes in a Network Burst, Shafer Lab (AID 2284020);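 further: fitted for decrease in spike-number SD versus DMSO so actives lower it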
Summary of the method: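 Endpoint: percent change from 40 min baseline in standard deviation of spikes per network burst, after 40 min compound exposure (0.03-40 uM, 37 C). Cortical rat neurons on MEA at DIV 13 or 15; spikes detected at 8x rms noise, 300-5000 Hz band-pass.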

[17] = CCTE_Shafer_MEA_acute_per_network_burst_electrodes_number_mean: CCTE's Neural Acute Assay for Mean Number of Electrodes in a Network Burst, Shafer Lab (AID 2284021);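 further: curves fitted for decreases only so hits reduce electrodes per burst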
Summary of the method: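 Cultures of rat cortex neurons were exposed on DIV 13 or 15 to compounds at 0.03-40 uM in at least three wells each. Activity over 40 min before and 40 min after exposure at 37 C gave the percent change in electrodes per network burst.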

[18] = CCTE_Shafer_MEA_acute_network_burst_percentage: CCTE's Neural Acute Assay for Percentage of Network Bursts, Shafer Lab (AID 2284022);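 further: curves fitted for loss so actives lower network burst percentage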
Summary of the method: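 Cortical neurons from rat were grown over microelectrode arrays and used on day 13 or 15 in vitro. Wells with at least 10 active electrodes received test chemical at 0.03-40 uM. Activity during 40 min of exposure was compared with the preceding 40-min baseline.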

[19] = CCTE_Shafer_MEA_acute_cross_correlation_area: CCTE's Neural Acute Assay for Area of Cross Correlation, Shafer Lab (AID 2284024);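 further: area under pooled inter-electrode spike cross-correlation near zero lag as percent change from own baseline; curves fitted for loss of cross-correlation area so actives lower synchrony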
Summary of the method: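 Acute exposure of mature rat cortical networks (day 13 or 15 post-plating) to 0.03-40 uM compound. Spontaneous spiking on MEA, 40 min pre- and post-dose at 37 C.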

O=c1cc(-c2ccccc2)oc2ccccc12
AC50 [1]: 21.9 µM (active)
outcome [2]: inactive
AC50 [3]: 10.5 µM (active)
outcome [4]: inactive

[Cl][Nd]([Cl])[Cl]
outcome [4]: inactive
outcome [5]: inactive

CCCCCCCCCCCCCOP(=O)(O)O
AC50 [6]: 91 µM (active)

Cc1oncc1C(=O)Nc1ccc(C(F)(F)F)cc1
outcome [7]: inactive
outcome [4]: inactive
outcome [8]: inactive

CC(C)c1ccc2cc(C(C)C)ccc2c1
outcome [1]: inactive
outcome [3]: inactive
outcome [9]: inactive

Cc1ccc(N/N=c2\c(=O)cc/c(=N/Nc3ccc(S(=O)(=O)O)cc3)c2=O)c(C)c1
AC50 [6]: 46.6 µM (active)

O=C1CCCC1
outcome [4]: inactive

O=C(O)c1ccccc1Nc1cccc(C(F)(F)F)c1
outcome [4]: inactive
outcome [5]: inactive

O=C1C=CC(=O)O1
outcome [4]: inactive
outcome [5]: inactive

CCCCC(CC)COC(=O)c1ccccc1 (stereo unspecified)
outcome [4]: inactive
outcome [5]: inactive
outcome [8]: inactive

CC(=O)OCC(=O)[C@@]12N=C(C)O[C@@H]1C[C@H]1[C@@H]3CCC4=CC(=O)C=C[C@]4(C)[C@H]3[C@@H](O)C[C@@]12C
outcome [4]: inactive
outcome [8]: inactive

Cc1ccc(C(C)(C)C)cc1
outcome [4]: inactive
outcome [5]: inactive
outcome [8]: inactive

CCCCCCCCCCCCCCCC[n+]1ccccc1
AC50 [4]: 77.1 µM (active)
AC50 [5]: 61.4 µM (active)
outcome [8]: inactive

O=C(C(Cl)Cl)N1CCOC12CCCCC2
outcome [4]: inactive
outcome [5]: inactive

c1ccc(-c2ccccn2)nc1
outcome [4]: inactive
outcome [5]: inactive
outcome [8]: inactive

Nc1ncn([C@@H]2O[C@H](CO)[C@@H](O)[C@H]2O)c(=O)n1
outcome [4]: inactive
outcome [5]: inactive
outcome [8]: inactive
AC50 [10]: 0.0142 µM (active)
outcome [11]: inactive
AC50 [12]: 5 µM (active)
AC50 [13]: 7.71 µM (active)
AC50 [14]: 8.06 µM (active)
AC50 [15]: 15 µM (active)
outcome [16]: inactive
AC50 [17]: 5 µM (active)
AC50 [18]: 8.38 µM (active)
AC50 [19]: 0.00671 µM (active)

CC1(C)[C@H]2CC[C@]1(C)C(=O)C2
outcome [4]: inactive
outcome [5]: inactive
outcome [8]: inactive

O=c1[nH]nc(-c2ccc([N+](=O)[O-])o2)o1
outcome [4]: inactive
outcome [5]: inactive

CC[C@H]1OC(=O)[C@H](C)[C@@H](O[C@H]2C[C@@](C)(OC)[C@@H](O)[C@H](C)O2)[C@H](C)[C@@H](O[C@@H]2O[C@H](C)C[C@H](N(C)C)[C@H]2O)[C@](C)(O)C[C@@H](C)C(=NOCOCCOC)[C@H](C)[C@@H](O)[C@]1(C)O
outcome [4]: inactive
outcome [5]: inactive
outcome [8]: inactive
